Reference: the supplement of paper PMC10849652
Of roughly 8,800 targets only a part is listed; those with a hit were picked by preference. About 0.5% of all pairs of compound and target were hits. Values without a mark were called inactive.

What was measured:
Test in all cases: log2 fold change, soluble protein after heating vs DMSO (PISA); higher = thermal stabilisation; K562 lysate, 10 uM; active = over 0.2 and 3.5 SD of the protein, either way, in both replicates (recomputed)
ibrutinib = compound: C=CC(=O)N1CCC[C@@H](n2nc(-c3ccc(Oc4ccccc4)cc3)c3c(N)ncnc32)C1 [ibrutinib]
Summary of the method: (§1)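 Thermal stability, expressed as log-two fold change relative to solvent controls, is given from duplicates. Crude K562 extract in PBS pH 7.4 with 1 mM MgCl2, at 1 mg/mL protein, was treated with 10 μM compound for 30 min and heated in aliquots for 3 min across 48°C-58°C. After pooling, adjustment to 0.5% NP-40 at 4°C and centrifugation at 21,000xg for 90 min, supernatant protein was measured by TMTpro 16plex LC-MS/MS with channel sums equalised.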

[1] = compound: CC(=O)c1cnc2ccc(-c3cc(Cl)c(O)c(Cl)c3)nc2c1N[C@H]1CC[C@H](CN(C)C)CC1
Summary of the method: as §1

ralimetinib = compound: CC(C)(C)Cn1c(N)nc2ccc(-c3[nH]c(C(C)(C)C)nc3-c3ccc(F)cc3)nc21 [ralimetinib]
Summary of the method: as §1

[2] = compound: CC(C)(O)CC(=O)NCCn1ccc2ncnc(Nc3ccc(Oc4cccc(C(F)(F)F)c4)c(Cl)c3)c21
Summary of the method: as §1

[3] = compound: CC(C)C1=C2N=C(C=C(N2N=C1)NCC3=CC=CC=C3)NCCCCCCN
Summary of the method: as §1

[4] = compound: CC1=C(C(CC(=O)N1)C2=CC=C(C=C2)C(F)(F)F)C(=O)NC3=C(C=C4C(=C3)C=NN4)F
Summary of the method: as §1

[5] = compound: CC1=C(C2=C(C=C1)C(=O)C3=CC=CC=C3N2CCCN)C
Summary of the method: as §1

[6] = compound: CC1=C(C=C(C=C1)NC(=O)C2=CC(=CC=C2)C(C)(C)C#N)NC3=CC4=C(C=C3)N=CN(C4=O)C
Summary of the method: as §1

[7] = compound: CC1=C(C=C(C=C1)NC(=O)C2=CC(=CC=C2)N(C)C)NC(=O)C3=CC=C(C=C3)O
Summary of the method: as §1

[8] = compound: CC1=CC=C(C=C1)SC2=C3C=C(SC3=CN=C2)C(=O)N
Summary of the method: as §1

vemurafenib = compound: CCCS(=O)(=O)Nc1ccc(F)c(C(=O)c2c[nH]c3ncc(-c4ccc(Cl)cc4)cc23)c1F [vemurafenib]
Summary of the method: as §1

[9] = compound: CCCS(=O)(=O)Nc1ccc(F)c(C(=O)c2c[nH]c3ncc(Cl)cc23)c1F
Summary of the method: as §1

barasertib = compound: CCN(CCCOc1ccc2c(Nc3cc(CC(=O)Nc4cccc(F)c4)[nH]n3)ncnc2c1)CCOP(=O)(O)O [barasertib]
Summary of the method: as §1

[10] = compound: CC[C@@H]1C(=O)N(C)c2cnc(Nc3ccc(C(=O)NC4CCN(C)CC4)cc3OC)nc2N1C1CCCC1
Summary of the method: as §1

volasertib = compound: CC[C@@H]1C(=O)N(C)c2cnc(Nc3ccc(C(=O)N[C@H]4CC[C@H](N5CCN(CC6CC6)CC5)CC4)cc3OC)nc2N1C(C)C [volasertib]
Summary of the method: as §1

[11] = compound: CCn1c(C(=O)N(C2CC2)C2CC2)cc2c3c(ncn3C)c(Nc3cc(C)n(C)n3)nc21
Summary of the method: as §1

[12] = compound: CCn1cc(-c2ccnc3[nH]c(-c4cccc(CN(C)C)c4)cc23)c(-c2ccc(NC(=O)N(C)C)cc2)n1
Summary of the method: as §1

[13] = compound: CN1CCC(CNc2ccc3ncc(-c4cccc(OC(F)(F)F)c4)n3n2)CC1
Summary of the method: as §1

saracatinib = compound: CN1CCN(CCOc2cc(OC3CCOCC3)c3c(Nc4c(Cl)ccc5c4OCO5)ncnc3c2)CC1 [saracatinib]
Summary of the method: as §1

sotrastaurin = compound: CN1CCN(c2nc(C3=C(c4c[nH]c5ccccc45)C(=O)NC3=O)c3ccccc3n2)CC1 [sotrastaurin]
Summary of the method: as §1

UniProt Q13330, sequence (Q13330 whole entry, looked up): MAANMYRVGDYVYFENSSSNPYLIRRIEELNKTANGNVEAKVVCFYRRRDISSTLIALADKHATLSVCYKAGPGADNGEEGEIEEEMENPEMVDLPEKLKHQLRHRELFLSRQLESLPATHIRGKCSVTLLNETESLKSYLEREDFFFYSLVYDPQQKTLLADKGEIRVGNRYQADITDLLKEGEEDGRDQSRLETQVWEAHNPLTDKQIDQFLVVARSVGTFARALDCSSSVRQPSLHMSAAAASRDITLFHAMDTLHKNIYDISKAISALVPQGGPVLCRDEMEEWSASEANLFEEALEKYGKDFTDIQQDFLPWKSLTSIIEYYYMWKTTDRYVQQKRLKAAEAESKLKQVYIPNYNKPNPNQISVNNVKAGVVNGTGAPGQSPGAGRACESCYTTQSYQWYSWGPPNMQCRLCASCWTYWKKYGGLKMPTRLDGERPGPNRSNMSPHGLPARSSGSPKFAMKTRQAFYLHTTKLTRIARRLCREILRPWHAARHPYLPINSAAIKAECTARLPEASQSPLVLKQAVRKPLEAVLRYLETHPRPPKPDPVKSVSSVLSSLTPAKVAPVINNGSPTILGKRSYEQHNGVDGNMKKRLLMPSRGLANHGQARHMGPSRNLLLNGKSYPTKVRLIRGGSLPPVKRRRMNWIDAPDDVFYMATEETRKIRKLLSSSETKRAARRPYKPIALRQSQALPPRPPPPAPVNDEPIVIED
UniProt Q9Y6C9, sequence (Q9Y6C9 whole entry, looked up): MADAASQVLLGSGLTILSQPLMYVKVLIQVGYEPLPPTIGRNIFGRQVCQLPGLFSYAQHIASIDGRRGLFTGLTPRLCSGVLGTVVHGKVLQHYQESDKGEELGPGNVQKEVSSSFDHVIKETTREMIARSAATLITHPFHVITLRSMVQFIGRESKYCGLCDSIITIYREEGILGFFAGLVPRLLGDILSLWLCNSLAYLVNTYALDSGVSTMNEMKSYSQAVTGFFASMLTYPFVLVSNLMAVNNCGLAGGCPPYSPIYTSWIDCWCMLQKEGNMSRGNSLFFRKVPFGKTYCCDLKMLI
UniProt Q9Y6R0, sequence (Q9Y6R0 whole entry, looked up): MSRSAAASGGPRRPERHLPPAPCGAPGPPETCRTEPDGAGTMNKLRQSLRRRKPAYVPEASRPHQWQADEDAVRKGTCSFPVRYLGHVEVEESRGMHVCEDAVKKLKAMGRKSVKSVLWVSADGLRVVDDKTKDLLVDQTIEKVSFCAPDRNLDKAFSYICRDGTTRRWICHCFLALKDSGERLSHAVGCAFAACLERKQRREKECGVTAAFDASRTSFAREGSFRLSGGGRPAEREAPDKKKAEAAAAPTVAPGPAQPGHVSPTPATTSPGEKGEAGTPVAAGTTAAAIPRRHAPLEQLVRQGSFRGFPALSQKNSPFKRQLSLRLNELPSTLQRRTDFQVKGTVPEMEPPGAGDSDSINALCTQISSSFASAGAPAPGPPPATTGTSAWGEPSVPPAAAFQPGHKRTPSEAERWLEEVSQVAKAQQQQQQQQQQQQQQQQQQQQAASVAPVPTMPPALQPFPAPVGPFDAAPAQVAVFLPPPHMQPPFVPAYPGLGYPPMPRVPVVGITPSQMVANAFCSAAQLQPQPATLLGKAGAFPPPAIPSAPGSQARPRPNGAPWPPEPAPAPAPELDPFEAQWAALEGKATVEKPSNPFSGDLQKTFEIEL
UniProt Q6KC79, sequence (Q6KC79 whole entry, looked up): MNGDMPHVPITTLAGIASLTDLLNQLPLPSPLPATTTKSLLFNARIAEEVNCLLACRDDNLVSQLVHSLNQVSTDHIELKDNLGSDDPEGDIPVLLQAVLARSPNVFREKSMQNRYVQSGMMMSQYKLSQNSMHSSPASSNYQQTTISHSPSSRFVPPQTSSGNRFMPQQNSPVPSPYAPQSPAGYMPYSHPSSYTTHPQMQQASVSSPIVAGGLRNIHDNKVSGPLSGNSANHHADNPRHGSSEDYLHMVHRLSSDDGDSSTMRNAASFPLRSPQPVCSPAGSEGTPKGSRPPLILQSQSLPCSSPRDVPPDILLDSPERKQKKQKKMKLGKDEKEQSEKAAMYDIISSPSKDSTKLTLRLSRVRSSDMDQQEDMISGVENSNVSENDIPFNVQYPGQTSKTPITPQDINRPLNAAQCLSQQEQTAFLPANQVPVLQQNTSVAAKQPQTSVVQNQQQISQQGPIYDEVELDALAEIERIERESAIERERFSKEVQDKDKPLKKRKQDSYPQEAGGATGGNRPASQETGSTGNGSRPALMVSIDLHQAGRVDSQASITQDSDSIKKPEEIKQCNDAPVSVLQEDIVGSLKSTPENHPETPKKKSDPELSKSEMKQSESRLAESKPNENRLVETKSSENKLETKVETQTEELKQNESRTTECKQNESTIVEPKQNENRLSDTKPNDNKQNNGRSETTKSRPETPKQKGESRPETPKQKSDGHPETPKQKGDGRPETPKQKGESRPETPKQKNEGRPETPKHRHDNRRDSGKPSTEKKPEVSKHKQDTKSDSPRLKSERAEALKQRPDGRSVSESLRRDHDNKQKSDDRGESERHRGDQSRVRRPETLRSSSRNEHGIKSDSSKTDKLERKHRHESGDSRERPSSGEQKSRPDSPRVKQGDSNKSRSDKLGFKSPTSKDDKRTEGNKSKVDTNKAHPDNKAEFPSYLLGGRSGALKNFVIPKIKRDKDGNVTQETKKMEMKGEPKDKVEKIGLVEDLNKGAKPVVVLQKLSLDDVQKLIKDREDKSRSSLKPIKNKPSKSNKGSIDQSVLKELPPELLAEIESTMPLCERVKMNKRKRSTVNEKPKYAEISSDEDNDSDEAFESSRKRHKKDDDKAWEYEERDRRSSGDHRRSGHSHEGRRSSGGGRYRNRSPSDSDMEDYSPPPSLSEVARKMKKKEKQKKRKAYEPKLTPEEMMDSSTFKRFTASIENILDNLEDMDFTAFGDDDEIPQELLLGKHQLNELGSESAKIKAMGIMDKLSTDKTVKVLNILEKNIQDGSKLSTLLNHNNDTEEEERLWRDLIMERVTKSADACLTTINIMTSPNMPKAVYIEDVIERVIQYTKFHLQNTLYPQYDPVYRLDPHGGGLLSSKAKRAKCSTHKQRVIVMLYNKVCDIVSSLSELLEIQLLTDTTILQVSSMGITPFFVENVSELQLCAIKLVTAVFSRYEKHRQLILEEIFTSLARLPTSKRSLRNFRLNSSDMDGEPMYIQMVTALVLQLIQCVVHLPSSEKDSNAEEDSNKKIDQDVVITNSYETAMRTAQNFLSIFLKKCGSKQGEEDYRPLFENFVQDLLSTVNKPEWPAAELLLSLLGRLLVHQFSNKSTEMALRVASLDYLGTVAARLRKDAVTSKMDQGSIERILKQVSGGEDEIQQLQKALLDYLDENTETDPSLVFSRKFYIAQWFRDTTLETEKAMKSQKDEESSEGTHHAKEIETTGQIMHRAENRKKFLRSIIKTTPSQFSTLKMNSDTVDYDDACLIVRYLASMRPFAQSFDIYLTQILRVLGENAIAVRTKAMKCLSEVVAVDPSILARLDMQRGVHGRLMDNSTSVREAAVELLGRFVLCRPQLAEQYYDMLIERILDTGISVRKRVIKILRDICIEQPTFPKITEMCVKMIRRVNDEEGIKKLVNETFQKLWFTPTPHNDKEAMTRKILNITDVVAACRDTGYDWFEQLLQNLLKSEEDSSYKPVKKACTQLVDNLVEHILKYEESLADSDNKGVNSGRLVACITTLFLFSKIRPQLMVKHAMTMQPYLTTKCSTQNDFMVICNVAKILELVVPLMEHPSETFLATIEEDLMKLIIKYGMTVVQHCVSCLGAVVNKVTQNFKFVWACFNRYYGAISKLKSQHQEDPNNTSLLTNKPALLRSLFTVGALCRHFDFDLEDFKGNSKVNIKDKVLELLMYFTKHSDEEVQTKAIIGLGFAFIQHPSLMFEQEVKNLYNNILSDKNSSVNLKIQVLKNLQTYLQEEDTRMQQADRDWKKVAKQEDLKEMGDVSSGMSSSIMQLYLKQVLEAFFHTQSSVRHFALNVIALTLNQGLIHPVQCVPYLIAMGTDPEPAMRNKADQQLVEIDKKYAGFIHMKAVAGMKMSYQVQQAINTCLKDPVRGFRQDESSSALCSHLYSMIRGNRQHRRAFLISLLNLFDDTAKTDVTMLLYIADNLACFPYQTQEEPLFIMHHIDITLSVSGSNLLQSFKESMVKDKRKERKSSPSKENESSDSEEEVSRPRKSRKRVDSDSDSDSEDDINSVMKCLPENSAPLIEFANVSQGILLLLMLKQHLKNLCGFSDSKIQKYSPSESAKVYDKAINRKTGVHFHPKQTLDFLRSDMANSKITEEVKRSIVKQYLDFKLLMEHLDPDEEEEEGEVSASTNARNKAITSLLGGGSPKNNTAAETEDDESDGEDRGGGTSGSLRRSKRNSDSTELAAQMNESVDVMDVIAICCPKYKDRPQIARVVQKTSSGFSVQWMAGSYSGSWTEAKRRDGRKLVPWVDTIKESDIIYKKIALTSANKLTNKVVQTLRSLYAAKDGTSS
UniProt Q9UHQ1, sequence (Q9UHQ1 whole entry, looked up): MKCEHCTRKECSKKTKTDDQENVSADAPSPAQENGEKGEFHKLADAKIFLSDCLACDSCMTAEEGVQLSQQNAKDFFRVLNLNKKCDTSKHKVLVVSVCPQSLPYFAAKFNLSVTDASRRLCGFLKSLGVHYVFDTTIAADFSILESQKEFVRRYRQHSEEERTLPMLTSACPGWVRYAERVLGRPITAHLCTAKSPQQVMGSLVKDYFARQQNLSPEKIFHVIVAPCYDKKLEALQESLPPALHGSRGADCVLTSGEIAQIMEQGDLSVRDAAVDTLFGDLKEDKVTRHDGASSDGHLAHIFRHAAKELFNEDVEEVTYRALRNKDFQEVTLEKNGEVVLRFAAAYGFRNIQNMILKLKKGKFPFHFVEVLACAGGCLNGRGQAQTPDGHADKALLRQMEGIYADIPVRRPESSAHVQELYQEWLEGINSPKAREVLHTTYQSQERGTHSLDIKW
UniProt Q9NZJ9, sequence (Q9NZJ9 whole entry, looked up): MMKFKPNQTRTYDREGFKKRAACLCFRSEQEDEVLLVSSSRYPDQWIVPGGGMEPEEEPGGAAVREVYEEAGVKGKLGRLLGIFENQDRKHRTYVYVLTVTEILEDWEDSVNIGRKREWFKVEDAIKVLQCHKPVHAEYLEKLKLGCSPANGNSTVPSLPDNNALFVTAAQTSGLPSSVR

Row | Target | log2 fold change (ibrutinib) | log2 fold change [1] | log2 fold change (ralimetinib) | log2 fold change [2] | log2 fold change [3] | log2 fold change [4] | log2 fold change [5] | log2 fold change [6] | log2 fold change [7] | log2 fold change [8] | log2 fold change (vemurafenib) | log2 fold change [9] | log2 fold change (barasertib) | log2 fold change [10] | log2 fold change (volasertib) | log2 fold change [11] | log2 fold change [12] | log2 fold change [13] | log2 fold change (saracatinib) | log2 fold change (sotrastaurin)
1 | MRPL58 (UniProt Q14197) | 0.025 | 0.032 | -0.022 | 0.006 | -0.013 | 0.089 | -0.034 | -0.035 | 0.032 | 0.053 | 0.104 | -0.017 | 0.033 | -0.033 | -0.043 | 0.004 | 0.148 | -0.151 | 0.04 | 0.019
2 | NAT1 (UniProt P18440) | -0.089 | -0.039 | 0.062 | 0.019 | -0.035 | -0.001 | -0.048 | 0.034 | 0.009 | 0.052 | 0.04 | -0.003 | -0.104 | 0.003 | 0.009 | -0.012 | -0.149 | -0.014 | -0.001 | 0.078
3 | NCAPG2 (UniProt Q86XI2) | 0.012 | -0.029 | 0.018 | 0.006 | -0.009 | 0.015 | 0.05 | -0.017 | 0.001 | -0.002 | 0.015 | 0.044 | 0.016 | -0.055 | -0.006 | 0.025 | -0.139 | 0.074 | 0.027 | 0.027
4 | NUDT4 isoform 2 (UniProt Q9NZJ9) | -0.006 | 0.002 | 0.035 | -0.044 | -0.006 | 0.016 | -0.054 | 0.034 | 0.024 | -0.024 | 0.009 | 0.021 | -0.05 | 0.013 | 0.005 | -0.018 | -0.068 | 0.058 | 0.076 | 0
5 | MTA1 (UniProt Q13330) | -0.018 | -0.025 | 0.001 | 0.006 | -0.007 | -0.004 | 0 | -0.008 | 0.034 | -0.018 | -0.022 | 0.011 | 0.008 | -0.005 | -0.007 | -0.003 | 0.013 | -0.061 | 0.018 | 0.036
6 | NCAPG (UniProt Q9BPX3) | 0.006 | 0.015 | 0.027 | -0.015 | -0.026 | -0.009 | -0.02 | 0.014 | 0.018 | 0.024 | -0.013 | 0.021 | 0.018 | -0.057 | -0.023 | 0.015 | -0.05 | -0.024 | 0.001 | -0.011
7 | NEBL (UniProt O76041) | 0.087 | 0.052 | 0.009 | -0.003 | -0.015 | -0.037 | -0.061 | -0.006 | -0.012 | -0.025 | 0.034 | -0.027 | 0.066 | 0.039 | 0.014 | -0.014 | 0.29 (active) | -0.002 | -0.035 | 0.085
8 | NARF (UniProt Q9UHQ1) | 0.004 | 0.044 | -0.007 | -0.013 | -0.013 | -0.007 | -0.011 | -0.013 | -0.008 | -0.113 | 0.035 | 0.035 | 0.028 | 0.011 | 0.135 | -0.025 | -0.055 | 0.014 | 0.023 | 0.049
9 | MTCH2 (UniProt Q9Y6C9) | 0.008 | -0.022 | 0.022 | 0.023 | 0.044 | -0.019 | -0.011 | 0.043 | -0.036 | 0.031 | 0.013 | 0.008 | -0.02 | 0.021 | 0.05 | -0.012 | -0.155 | 0.014 | -0.011 | 0.022
10 | MYO1D (UniProt O94832) | -0.016 | -0.012 | 0.04 | 0.003 | 0.018 | -0.021 | -0.009 | -0.014 | 0.01 | 0.031 | 0.073 | 0.018 | 0.05 | 0.006 | -0.003 | -0.002 | -0.05 | -0.035 | -0.001 | 0.041
11 | NIPBL (UniProt Q6KC79) | 0.026 | 0.008 | 0.035 | -0.016 | 0.036 | 0.007 | -0.025 | -0.03 | -0.044 | 0.021 | -0.015 | 0.091 | 0.017 | -0.081 | -0.048 | 0.04 | -0.004 | -0.042 | -0.001 | 0.004
12 | MTHFD1, A0A384N5Y3 | -0.014 | -0.001 | 0.028 | 0.028 | 0.03 | -0.033 | -0.032 | 0.003 | 0.047 | 0.014 | 0.058 | 0.011 | 0.017 | -0.06 | -0.112 | 0.059 | 0.008 | -0.053 | -0.012 | 0.039
13 | NUP188 (UniProt Q5SRE5) | -0.026 | 0.019 | 0.041 | -0.021 | -0.028 | -0.005 | 0.035 | -0.04 | 0.042 | -0.018 | -0.006 | -0.006 | 0.074 | -0.067 | -0.077 | 0.05 | -0.031 | -0.045 | 0.029 | 0.021
14 | NCK1 (UniProt P16333) | 0.025 | -0.029 | 0.003 | 0.01 | -0.016 | 0.028 | 0.002 | -0.005 | 0.029 | 0 | 0.049 | 0.003 | -0.008 | 0.068 | -0.011 | -0.025 | 0.067 | -0.05 | 0.015 | 0.014
15 | NOSTRIN (UniProt Q8IVI9) | 0.025 | -0.009 | 0.012 | -0.041 | -0.125 | -0.032 | -0.039 | -0.019 | 0.088 | 0.012 | 0.091 | 0.024 | 0.085 | -0.178 | -0.029 | -0.026 | 0.025 | -0.094 | -0.001 | -0.054
16 | NUMBL (UniProt Q9Y6R0) | 0.047 | -0.023 | -0.009 | 0.028 | 0.07 | 0.071 | -0.081 | 0.076 | 0.058 | -0.008 | -0.06 | 0.014 | -0.005 | -0.009 | -0.037 | 0.189 | 0.032 | -0.011 | 0.052 | -0.278
